# Measurements taken from PubChem BioAssay AID588493 (Sanford-Burnham Center for Chemical Genomics, 2011).
# Hit rate of the full screen: of about 360,000 compounds, about 2,100 (0.58%) were called active. The entries come from a sample that favours actives as a whole. Unmarked numbers belong to inactive results.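 Rule for the calls: active = inhibition at 20 µM, scaled to each plate's controls, above about 33% (limit read from the data); inactive = the rest.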
# Biological target: 26S proteasome non-ATPase regulatory subunit 14 (Homo sapiens) (UniProt O00487)
# Experiment: inhibition of 26S proteasome subunit Rpn11 – biochemical, fluorescence polarization, uHTS, primary screen (AID 588493)
# Settings: human 26S proteasome, Ub4-pepOG fluorescence polarization; at 20 µM; hits give high values; 20S core pre-blocked with epoxomicin
# Chain of 26S proteasome non-ATPase regulatory subunit 14 (Homo sapiens) (O00487 whole entry, looked up): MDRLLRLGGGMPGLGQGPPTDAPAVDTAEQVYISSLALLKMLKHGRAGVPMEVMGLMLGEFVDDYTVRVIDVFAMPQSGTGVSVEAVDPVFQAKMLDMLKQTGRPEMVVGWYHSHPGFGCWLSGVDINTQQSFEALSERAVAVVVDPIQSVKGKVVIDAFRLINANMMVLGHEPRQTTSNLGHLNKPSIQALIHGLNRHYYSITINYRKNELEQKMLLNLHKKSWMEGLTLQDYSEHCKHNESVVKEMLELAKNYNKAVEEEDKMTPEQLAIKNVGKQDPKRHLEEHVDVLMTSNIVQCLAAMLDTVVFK
row,Compound,inhibition
1,CCOc1ccc2nc(C(=O)N3CCCC(C)C3)sc2c1 (centres undefined),-2.7%
2,COC(=O)[C@]1(C)CCC[C@@]2(C)C3CC[C@]4(OC(C)=O)C[C@@]3(CCC21)CC4=NO (some centres undefined),0.3%
3,CC(=O)O[C@H]1c2ccccc2-c2ccccc2[C@@H]1OC(C)=O,-2.7%
4,N#C/C=C1\Sc2ccccc2C(=O)N1CC(=O)N1CCN(S(=O)(=O)c2ccccc2)CC1,5.4%
5,COc1cc(/C=N/NC(=O)c2cccnc2)ccc1OC(=O)c1cccc(Br)c1,-13.5%
6,CCN(CC)CCn1c2c(c(SCC(=O)Nc3ccc(C(C)C)cc3)nc1=O)CCC2,0.3%
7,CCC(=O)Nc1ccc2nc(C)n(Cc3ccccc3Cl)c(=O)c2c1,-7.7%
8,CCOc1cc(/C=N/NC(=O)CN2CCCCC2)ccc1O,-1.4%
9,CN(C)S(=O)(=O)c1ccc(C(=O)NCC2(N3CCOCC3)CCCCC2)cc1,2.6%
10,CCCCC(=O)Nc1nc(C)c(-c2csc(Nc3ccc(Cl)cc3)n2)s1,13.9%
11,Cc1ccc(OCC(=O)NCCCNC(=O)c2cccnc2)cc1C,0.1%
12,Cc1cc(OCC(=O)N(C)c2c(N)n(Cc3ccccc3)c(=O)[nH]c2=O)c(C(C)C)cc1Cl,-1.8%
13,CC(C)(C)NC(=O)CSC(=Nc1ccccc1F)NC#N,45.6% (active)
14,Cc1cccc(Nc2ccccc2C(=O)NCc2ccco2)c1C,0.1%
15,CCCCc1nc(NCCN)c(C#N)c2c1CSC(C)(C)C2,0.8%
16,COc1ccc2c(c1)c(=Cc1ccc(N(C)C)cc1)c1cc(-c3ccccc3)[n+](C)n12,59.4% (active)
17,CC(=O)/C(=N\Nc1ccc(Cl)cc1Cl)Sc1cccc2cccnc12,78.5% (active)
18,CC(C)=C(NC(=O)c1ccco1)C(=O)NCCc1nc2ccccc2[nH]1,-7.6%
19,COc1ccc(Cl)cc1NC(=O)CCS(=O)(=O)c1ccc(Br)cc1,80.4% (active)
20,Cc1cccc(OCc2nnc(SCn3nnc4ccccc4c3=O)o2)c1,6.8%
21,Cc1csc2nc(O)c(C(=O)NCCN3CCOCC3)c(=O)n12,-3.8%
22,O=C(COC(=O)c1n[nH]c2ccccc12)Nc1ccccc1Br,0.1%
23,Cc1c(-c2ccccc2)cn2c1-c1ccc(C)n1CC2,44.5% (active)
24,C=CC(=O)Nc1ccc(Nc2ccnc(Nc3ccc(N4CCN(C)CC4)cc3)n2)cc1,66.1% (active)
25,Cc1nc2ccc(C(=O)N3CCSCC3)cc2s1,93.1% (active)

row,Compound,inhibition
1,O=C1NC(Nc2nc3ccccc3s2)(C(F)(F)F)C(=O)N1C1CCCCC1 (centres undefined),3.6%
2,CCNC(=S)Nc1ccc2c(c1)c(=O)n(C)n2Cc1ccc(Cl)cc1,8.6%
3,CCNCc1cc2cc(C)ccc2[nH]c1=O,82.8% (active)
4,CC(=O)Nc1ccccc1Sc1ccc2c3c(cccc13)C(=O)N(c1ccc(C)cc1)C2=O,48.3% (active)
5,COc1cccc(NC(=O)C(C)Oc2ccccc2)c1 (centres undefined),112% (active)
6,CC1CCC2(CC1)NC(=O)N(CC(=O)NCc1ccco1)C2=O (centres undefined),7.9%
7,COc1ccc(/C=C(\C#N)C(=O)NCCCn2ccnc2)cc1,-1.5%
8,COc1cccc(NC(=O)C2(C)CCN2C(=O)CCC2CCCC2)c1 (centres undefined),-22.2%
9,Cc1ccc(S(=O)(=O)N2[C@@H](c3ccc(Br)cc3)C(C(=O)O)=C[C@H]2CC2CCCC2)cc1,14.1%
10,Cc1ccc(NC(=O)Cn2c(C)csc2=O)cc1,-0.6%
11,COc1ccc(Cl)cc1NC(=O)COC(=O)c1ccc(Br)o1,-3.1%
12,CN(C)CCn1c2c(c(SCC(=O)Nc3ccccc3C(F)(F)F)nc1=O)CCCC2,-0.6%
13,CCCCCCCCc1c(O)nc(-n2[nH]c(C)c(CCO)c2=O)[nH]c1=O,11.1%
14,Cc1ccc(N=Cc2c(O)n(-c3nccs3)c(=O)c3ccccc23)c(C)c1,-26.4%
15,COc1cccc(CN(C)CC(=O)Nc2sc3c(c2C#N)CCC3)c1,18%
16,COC(=O)c1cccc(NS(C)(=O)=O)c1,-3.1%
17,C=CCNC(=O)C1CC=CCC1C(=O)O (centres undefined),3.6%
18,CCn1c(/C=N/NC(=O)c2ccc(OC)cc2)nc2ccccc21,-5.8%
19,N#Cc1ccc(-c2ccc3nccn3c2)cc1,1.6%
20,Cc1c(NC(=O)CSc2cccc3cccnc23)c(=O)n(-c2ccccc2)n1C,48.6% (active)
21,NC(=NC(=O)c1ccccc1)C1=C(O)CCC1=O,-7.5%
22,Cc1cc2nc(-c3ccco3)c(Cc3cccc(F)c3)n2c(C)c1Br,11.6%
23,Cc1nc2ccc(NC(=O)C3CCCCC3)cc2s1,-1.1%
24,CC(=O)N(O)CCCCCNC(=O)CCC(=O)N(O)CCCCCNC(=O)CCC(=O)N(O)CCCCCNC(=O)CCC(=O)O,-7%
25,COc1cc(CN(C)Cc2nc3cc(C(F)(F)F)ccc3c(=O)[nH]2)ccc1OC(F)F,5%

row,Compound,inhibition
1,Cc1ccc(NC(=O)c2c(NC(=O)CCC(=O)O)sc3c2CCCCC3)cc1,40.1% (active)
2,CNC(=O)NCCN1CCCC1=O,-0.3%
3,COC(=O)c1ccc(C(NC(=O)OCc2ccccc2)/C(F)=C/[C@@H](C)C(=O)O)cc1 (some centres undefined),-4.9%
4,Cc1cccc(OCCCC(=O)Nc2ccc(S(=O)(=O)N3CCCC3)cc2)c1,-2.1%
5,CCCCCOc1ccc(/C=C/C(=O)NCCc2nc3ccccc3[nH]2)cc1OC,-4.2%
6,O=C(Nc1ccc(-c2nnc(-c3ccccc3)o2)cc1)c1ccc(Br)o1,56.9% (active)
7,CCc1ccc(NC(=O)CS(=O)CC(=O)N2CCN(c3ccccc3F)CC2)cc1 (centres undefined),0.4%
8,COc1ccc(NC(=S)N2CCC(NC(=O)c3cccc(F)c3)CC2)cc1,6.4%
9,COc1ccc(S(=O)(=O)N(C)C[C@H]2OCc3cnnn3CCCC(=O)N([C@H](C)CO)C[C@H]2C)cc1,-6.2%
10,Cc1c(NC(=O)CSc2nnnn2-c2ccc(C(=O)O)cc2)c(=O)n(-c2ccccc2)n1C,-4.2%
11,CN(C(=O)c1c(Cl)cnn1C)C12CC3CC(CC(C3)C1)C2,0.7%
12,COC(=O)Cc1csc(/N=C/c2c(O)n(-c3cccc(C(F)(F)F)c3)c(=O)c3ccccc23)n1,33.4%
13,Cc1cccc(-n2c(SCC(N)=O)nc3c(c2=O)C2(CCCCC2)Cc2ccccc2-3)c1,14.6%
14,O=C(COC(=O)COc1cccc(F)c1)NCC1CCCCC1,-7.3%
15,CCc1ccc(-c2cc(C(=O)NCc3ccco3)c3ccccc3n2)s1,40.1% (active)
16,Cc1ccc(C(=O)NCC(=O)OCc2nnc(-c3ccccc3)o2)cc1,3%
17,O=C(NNc1c2ccccc2nc2ccccc12)c1cc2ccccc2cc1O,-5.5%
18,CCN1CCN(c2cc3nc(C)n(Cc4ccccc4)c(=O)c3cc2NC(=O)c2ccccc2F)CC1,47.3% (active)
19,O=C(Nc1ccc(N2CCCC2=O)cc1)c1cncc(Br)c1,-4.8%
20,CC(C)c1ccc(C=NNc2ccc([N+](=O)[O-])cn2)cc1,3.1%
21,CCn1c(Cc2ccc(OC)cc2)nnc1SCC(=O)Nc1ccc(N2CCOCC2)cc1,5%
22,COc1cccc2c1OCC1COc3c(c(=O)n(C)c(=O)n3C)C21 (centres undefined),-1.5%
23,Cc1cc(C)nc(NC2=NCC(=O)N2c2ccc(Cl)cc2)n1,4.1%
24,CCOC(=O)CN(C(=O)COc1nc(C)cc(C)c1C#N)c1ccc(Cl)cc1,1.3%
25,Cc1oc2c(C)c3oc(=O)c(CC(=O)N[C@@H](CC(C)C)C(=O)N[C@@H](Cc4ccccc4)C(=O)O)c(C)c3cc2c1C,71.8% (active)

row,Compound,inhibition
1,CC(C)=CCN1CCN(CCCc2ccccc2)CC1CCO (centres undefined),-5%
2,Cc1ccc(OCCCC(=O)Nc2ccc(N3CCOCC3)cc2)cc1,1.7%
3,C=CCc1ccc(OCCOc2cccc(/C=N/n3cnnc3)c2)c(OC)c1,-5.7%
4,COC(=O)c1ccc(C(=O)OC)c(NC(=S)N2CCN(c3ccc(F)cc3)CC2)c1,-2.6%
5,CC(C)(C)NC(=O)NC(=O)CN1CCC(Cc2ccccc2)CC1,2.6%
6,COc1ccc2cc(C(=O)C3CCCN(C(=O)c4sc(C)nc4C)C3)ccc2c1 (centres undefined),5.8%
7,Cc1nc(N)sc1N=Nc1c(C)n(C)n(-c2ccccc2)c1=O,8.3%
8,O=S(=O)(c1cccc(S(=O)(=O)N2CCC(n3nnc4ccccc43)CC2)c1)N1CCCCC1,4.9%
9,O=C1NC(=O)C2C1C(c1ccc([N+](=O)[O-])cc1)=NN2Cc1ccccc1 (centres undefined),50.8% (active)
10,CCCCc1ccc(NC(=O)CN2C(=O)NC(Cc3ccccc3)C2=O)cc1 (centres undefined),-0.4%
11,CCCCc1nnc(NC(=O)CS(=O)(=O)Cc2ccccc2)s1,5.2%
12,COc1ccc(NC(=O)CN(C)C(=O)c2cc(C)oc2C)cc1,-18.9%
13,O=C(CCN1CCN(C/C=C/c2ccccc2)CC1)Nc1cccc(F)c1,2.3%
14,OC(c1ccc(Cl)cc1)c1ncc(-c2ccc(Cl)cc2)[nH]1 (centres undefined),-5.5%
15,O=C(Nc1cccc(C(=O)O)c1)/C(=C\c1ccccc1)NC(=O)c1ccc(Br)o1,1.3%
16,Cc1nc2ccccc2nc(=O)c1NNc1ccc([N+](=O)[O-])cc1,43.9% (active)
17,O=C(N/N=C/c1cccc(Br)c1)c1ccc(N2CCCC2=O)cc1,49.1% (active)
18,O=C(CCS(=O)(=O)c1cccc2nonc12)NCCc1ccccc1Cl,179% (active)
19,O=C(c1ccc2c(c1)N(Cc1ccc(F)cc1)C(=O)CS2)N1CCOCC1,1.1%
20,COC(=O)[C@H](C(C)C)n1c(C)c(C(C)=O)c(C(C)=O)c1C,3.5%
21,CCOC(=O)C(=O)Nc1nc(-c2ccccc2)c(CC)s1,3.6%
22,Cc1cc(C)c(-c2csc(NC(=O)CCCc3nc4ccccc4c(=O)[nH]3)n2)c(C)c1,8.9%
23,Cc1nnc(N(Cc2ccco2)C(=O)c2ccno2)s1,15%
24,CCc1ccc(NC(=O)CS(=O)CC(=O)NCCCc2ccccc2)cc1 (centres undefined),43.6% (active)
